This passage reports Potency, outcome and activity change, negative = inhibition results from PubChem BioAssay (NCATS).

A short description of assay [1]: OV-KATE Cancer Cell Toxicity qHTS against the NCATS CANVASS Library (AID 1347345). Also: % is scaled to controls: 0 for no effect and ±100 for the full control effect. A digest of the protocol:
(§1)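 Per well, 1000 cells; exposure 72 h with compound at 11 final concentrations; readout CellTiter-Glo luminescence.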
On the technique in general: In qHTS, concentration-response curves come from the screen itself.

Assay [2] in a line: UWB1.289 Cancer Cell Toxicity qHTS against the NCATS CANVASS Library (AID 1347347). Also: % is scaled to controls: 0 for no effect and ±100 for the full control effect; nearly all actives have a fitted effect of over 60% in size. A digest of the protocol:
as §1

Assay [3] in a line: OV-SAHO Cancer Cell Toxicity qHTS against the NCATS CANVASS Library (AID 1347348). Also: % is scaled to controls: 0 for no effect and ±100 for the full control effect; nearly all actives have a fitted effect of over 55% in size. A digest of the protocol:
as §1

The nature of assay [4]: U-118MG Cancer Cell Toxicity qHTS against the NCATS CANVASS Library (AID 1347351). Also: % is scaled to controls: 0 for no effect and ±100 for the full control effect. A digest of the protocol: as §1
The nature of assay [5]: COV-362 Cancer Cell Toxicity qHTS against the NCATS CANVASS Library (AID 1347352). Also: % is scaled to controls: 0 for no effect and ±100 for the full control effect. A digest of the protocol: (§2)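 1000 cells/well, 4 h pre-incubation 37 °C/5% CO2; 11-pnt titration; 72 h; CellTiter-Glo 15 min RT, luminescence.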
Assay [6] in a line: UWB1.289-WTBRCA1 Cancer Cell Toxicity qHTS against the NCATS CANVASS Library (AID 1347354). The procedure, abridged:
as §2

Assay [7] can be described thus: HPAF-II 24hr Apoptosis Induction qHTS against the NCATS CANVASS Library (AID 1347356). Also: 0% is about no effect. The procedure, abridged: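 500 HPAF-II cells/well; compounds in 11-pnt qHTS; 24 h, 37 C/5% CO2; Caspase-Glo 3/7 added, 15 min RT dark; luminescence read. Doxorubicin control.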
The nature of assay [8]: HEK293 24hr Apoptosis Induction qHTS against the NCATS CANVASS Library (AID 1347359). Also: 0% is about no effect. The procedure, abridged: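 HEK293 cells (500/well, DMEM + 10% FBS) were exposed to compounds in an 11-point series for 24 hours at 37 degrees C, then caspase-3/7 activity was read by Caspase-Glo DEVD luciferase luminescence after 15 min.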
Assay [9] in a line: HPAF-II 18hr Apoptosis Induction qHTS against the NCATS CANVASS Library (AID 1347360). Also: 0% is about no effect. The procedure, abridged: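 HPAF-II cells (500/well, DMEM + 10% FBS) were exposed to compounds for 18 hours at 37 degrees C. Caspase-3/7 activity was then read by Caspase-Glo 3/7 luminescence after 15 min at room temperature.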
A short description of assay [10]: HEK293 12hr Apoptosis Induction qHTS against the NCATS CANVASS Library (AID 1347361). Also: 0% is about no effect. The procedure, abridged:
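Read-out: Caspase-Glo 3/7 luminescence (DEVD substrate), 15 min RT. Preceded by 12 h compound exposure of HEK293, 500 cells/well, 11-pt qHTS titration; doxorubicin titration as control.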

Assay [11] relates to NAD(P)H diaphorase (Clostridium kluyveri). Put plainly: Diaphorse counterscreen qHTS: Assay Interference Panel against the NCATS CANVASS Library (AID 1347362). Also: 0% is about no effect. A digest of the protocol:
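Clostridium kluyveri diaphorase in PBS with 0.01% Tween-20 was preincubated 15 min at room temperature in the dark with compounds (11-point series). Resorufin fluorescence (ex 525/20, em 598/25) was read 5 min after adding resazurin/NADH.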
For orientation: A counterscreen serves to expose hits that act by an unwanted route or on another target.

For assay [12], the target named is Luciferin 4-monooxygenase (Photinus pyralis) (UniProt P08659). Put plainly: Firefly luciferase counterscreen qHTS: Assay Interference Panel against the NCATS CANVASS Library (AID 1347363). Also: 0% is about no effect. The procedure, abridged:
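Purified P. pyralis luciferase was added to compounds (11-point series) preincubated 15 min at room temperature with substrate containing 0.013 mM D-luciferin and 0.013 mM ATP; luminescence was read after 5 min.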

Assay [13] in a line: KB-8-5-11 Cancer Cell Toxicity qHTS against the NCATS CANVASS Library (AID 1347364). Also: % is scaled to controls: 0 for no effect and ±100 for the full control effect; nearly all actives have a fitted effect of over 75% in size. A digest of the protocol: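 CellTiter-Glo luminescence after 72 h exposure; 500 KB-8-5-11 cells/well, DMEM/10% FBS, 37C, 5% CO2; compounds in 11-pt qHTS. Follow-up confirmation included medium with 1uM tariquidar.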
Assay [14] in a line: KB-3-1 Cancer Cell Toxicity qHTS against the NCATS CANVASS Library (AID 1347366). Also: % is scaled to controls: 0 for no effect and ±100 for the full control effect; nearly all actives have a fitted effect of over 75% in size. The procedure, abridged:
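KB-3-1 cells (500 cells/well) in DMEM + 10% FBS were treated with compounds for 72 hr at 37C, 5% CO2. Viability was read as CellTiter-Glo luminescence after 10 minutes at room temperature.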

A short description of assay [15]: qHTS for ATAD5 Agonist screened against the NCATS CANVASS Library (AID 1347367).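 Also: luciferase reporter driven by ATAD5 which rises upon DNA damage; 0% is about no effect.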 The procedure, abridged: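 HEK293T cells stably carrying an ATAD5-controlled luciferase reporter (2000 cells/well) attached for 5 hr, then received compounds in an 11-point series for 16hr at 37C. Luminescence was read after a 30 min room-temperature reagent step.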
Assay [16] can be described thus: MCF7 Cancer Cell Toxicity qHTS against the NCATS CANVASS Library (AID 1347369). The procedure, abridged: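 MCF7, 500 cells/well; cpds 11-pt qHTS; 72 hr, 37C/5% CO2; CellTiterGlo ATP luminescence.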
Assay [17] is described as follows: Confirmatory qHTS for activators (rescue) of SARS-CoV-2 Cytopathic Effect (CPE) (AID 1508606; calls by dose curve; also: potency is read from the fitted curve at half-maximal effect; nearly all actives have a fitted effect of over 70% in size).
A short description of assay [18]: qHTS to identify inhibitors of the type 1 interferon - major histocompatibility complex class I in skeletal muscle: primary screen against the NCATS Mechanism Interrogation Plate v5.0 (MIPE) Libary (AID 1347411). Also: nearly all actives have a fitted effect of over 65% in size. Also: potency is read from the fitted curve at half-maximal effect.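 As to activity change, negative = inhibition: plate controls were vehicle for no effect and reference inhibitor for full effect.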 A digest of the protocol: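 HLA-B HiBit myoblasts, dexamethasone-free medium + 4 ng/ml IFN-b, 24 h compound, 11-pt 1:3 from 46 uM final. Readout: Nano-Glo HiBiT lytic luminescence after 10 min lysis, RT.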

A short description of assay [19]: Cytotoxicity counterscreen for inhibitors of SARS-CoV-2 cell entry (AID 1645845; calls by dose curve; also: nearly all actives have a fitted effect of over 50% in size; also: potency is read from the fitted curve at half-maximal effect). The procedure, abridged:
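After a 15 min room-temperature ATPLite 1step step, luminescence reflected ATP remaining in HEK293-ACE2 cells exposed to compound for 1 h plus 48 h at 37 C, with percent activity set by cell and no-cell controls.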

Assay [20] can be described thus: Primary qHTS to identify inhibitors of SARS-CoV-2 cell entry (AID 1645846; calls by dose curve; also: nearly all actives have a fitted effect of over 45% in size). The following applies: activity change, negative = inhibition: at 57.1 µM (top of the series) unless noted. The procedure, abridged:
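Luminescence readout (Bright-Glo luciferase) 48 h after pseudoparticle addition. HEK293-ACE2 cells, 1500/well; compound pre-incubation 1 h; Normalized to spike PP and bald PP.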

Results filed as inconclusive are left out. Activity calls are given as the source filed them. Unless noted, calls follow the shape of the dose curve; as a rule, active = well fitted curve in the direction sought with a large enough effect; inconclusive = small, poorly fitted or top-dose-only effect, or another doubt; inactive = no such curve, though single readings can be large; an effect the other way counts as inactive or inconclusive.

Luciferin 4-monooxygenase (Photinus pyralis), sequence (P08659 whole entry, looked up): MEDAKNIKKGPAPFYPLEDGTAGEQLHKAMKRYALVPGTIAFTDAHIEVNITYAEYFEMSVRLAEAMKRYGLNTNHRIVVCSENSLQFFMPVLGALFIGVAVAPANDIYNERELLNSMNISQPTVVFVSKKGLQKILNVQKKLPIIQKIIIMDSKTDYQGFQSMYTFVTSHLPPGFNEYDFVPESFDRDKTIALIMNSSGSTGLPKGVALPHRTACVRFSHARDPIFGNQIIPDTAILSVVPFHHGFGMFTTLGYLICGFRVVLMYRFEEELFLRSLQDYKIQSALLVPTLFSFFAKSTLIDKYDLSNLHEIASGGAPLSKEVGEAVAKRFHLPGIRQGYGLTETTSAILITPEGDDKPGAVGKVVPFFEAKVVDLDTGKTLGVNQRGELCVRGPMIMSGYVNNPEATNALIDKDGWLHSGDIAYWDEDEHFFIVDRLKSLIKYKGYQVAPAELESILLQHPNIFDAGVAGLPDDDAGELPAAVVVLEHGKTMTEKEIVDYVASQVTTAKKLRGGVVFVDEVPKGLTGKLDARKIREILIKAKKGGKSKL

For `CN1C(=O)[C@]23CC4C(C)(C)[C@@]5(C[C@@]41CN2CC[C@@]3(C)O)C(=O)Nc1c5ccc2c1OC=CC(C)(C)O2` (some centres undefined), the Potency entry in assay [1], in [2], in assay [3], in assay [4], in [5] and in [6] was “inactive” throughout. The Potency entry in assay [8], in [10], in [13], in assay [14], in assay [15] and in assay [16] was “inactive” throughout. Also, the call in [7], in assay [9], in assay [11] and in [12] was inactive.
Turning to `C/C=C1/CN2CC[C@]34C(=Nc5ccccc53)[C@@H]2C[C@@H]1[C@H]4C(=O)OC`, the Potency entry in assay [1], in assay [2], in assay [3], in [4], in assay [5] and in [6] was “inactive” throughout. Further, the Potency result in assay [8], in assay [10], in assay [13], in assay [14], in assay [15] and in assay [16] was “inactive” throughout. Besides, the result in assay [7], in [9], in assay [11] and in assay [12] was inactive.
On to `C/C=C(\C)C(=O)O[C@H]1CC2C(=C1C)[C@H]1OC(=O)[C@](C)(O)[C@]1(O)[C@H](OC(=O)CCC)C[C@@]2(C)OC(C)=O` (some centres undefined), for which the Potency in [17] is 2.2 µM (active).
Regarding `Cc1ncc(OC[C@@]2(c3cccc(F)c3)C[C@H]2C(=O)Nc2ccc(F)cn2)c(C)n1`, the Potency entry in assay [18], in assay [19] and in assay [20] was “inactive” in each case.
In the case of `COc1ccc(CCNCc2ccc(OC)c3ccccc23)cc1`, in assay [17], the Potency is 11.2 µM (active).
On to `CN1CN(c2ccccc2)C2(CCN(CCCC(=O)c3ccc(F)cc3)CC2)C1=O`, for which the Potency in [17] is 7.08 µM (active).
As for `C[C@H](Nc1ncnc2nc[nH]c12)c1nc2ccc(F)cc2c(=O)n1-c1ccccc1`, the activity change, negative = inhibition in [20] was -57.8%.
As to `NC(=O)[C@@H](CC1CC1)[C@@H](CCC(F)(F)F)C(=O)N[C@H]1N=C(c2ccccc2)c2cccc(F)c2NC1=O`, the Potency entry in [18] and in assay [19] was “inactive” in each case. In addition, the activity change, negative = inhibition in assay [20] is -2.84%.
Consider `COc1ccc(C(C)(C)C)cc1CN[C@H]1C2CCN(CC2)[C@H]1C(c1ccccc1)c1ccccc1`, for which, in assay [19], the Potency entry is “inactive”.
On to `CC[C@H]1/C=C\C=C/C[C@@H](C)[C@H](O)[C@@](C)(O)C(=O)[C@@H](C)[C@H](O)[C@@H](C)C(=O)[C@@H](C)[C@H](O)[C@@H](C)/C=C\C(=O)O[C@@H]2[C@H](C)[C@H](CC1)O[C@]1(CC[C@H](C)[C@H](C[C@@H](C)O)O1)[C@H]2C`, for which the Potency is 20.8 µM (active) in [18] and 20 µM (active) in assay [19].
Consider `C/C(=C\c1csc(C)n1)[C@@H]1C[C@@H]2O[C@@H]2CCC[C@H](C)[C@H](O)[C@@H](C)C(=O)C(C)(C)[C@@H](O)CC(=O)O1`, for which the Potency entry in assay [18] and in assay [19] was “inactive” throughout. In addition, in [20], the activity change, negative = inhibition is -70%.
In the case of `CC(C)C(=O)O[C@H]1[C@@H]2[C@H](C)C(=O)O[C@@H]2C[C@@H](C)[C@@H]2C=CC(=O)[C@]21C`, the Potency in assay [17] is 7.94 µM (active).
